MEKK2 mut-MEK5: signal of MEK5 binding to mutant human MEKK2 PB1 domain | bead flow cytometry, Alexa488-MEK5 binding to MEKK2 mutant | percent response, % at 10 µM | 0.35% of 290,000 active | AID 1530; in the data active means percent response above about 24%, passing the limit was not always enough
MEKK3 PB1 HTS: MEKK3-MEK5 PB1 interaction, increase or decrease; Q99759; bead-based flow cytometry, Alexa488-MEK5 binding to MEKK3; actives lie on both sides; 0 = blocked by unlabeled MEK5, 100 = vehicle; binding response (% of control), % at 10 µM; 1.4% of 290,000 active; AID 1529;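 active means binding response more than 3 SD above or below the average of its plate-row segment, actives on both sides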;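 further: Alexa488 bead fluorescence after subtracting the streptavidin-only scavenger bead signal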
Rce1 inhib: inhibitors of yeast Ras-converting enzyme. calls only. 0.27% of 290,000 active. Q03530. yeast membranes, quenched prenylated peptide cleavage fluorescence;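 active means fall in fluorescence gain of 50% or more versus controls, with final raw signal at or below 3038400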
Target sequence (Q03530 whole entry, looked up): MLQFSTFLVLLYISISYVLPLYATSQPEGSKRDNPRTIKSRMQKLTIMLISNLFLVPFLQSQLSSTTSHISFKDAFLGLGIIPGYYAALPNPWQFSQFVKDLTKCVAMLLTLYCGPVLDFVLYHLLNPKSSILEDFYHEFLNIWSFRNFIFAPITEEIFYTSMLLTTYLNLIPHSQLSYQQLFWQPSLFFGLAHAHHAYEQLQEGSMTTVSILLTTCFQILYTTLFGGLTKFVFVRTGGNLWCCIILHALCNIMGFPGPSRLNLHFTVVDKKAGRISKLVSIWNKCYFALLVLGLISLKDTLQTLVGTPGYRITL
MEKK2wt PB1 HTS: raises or lowers MEK5 binding to wildtype human MEKK2 PB1 domain; Q9Y2U5; bead flow cytometry, Alexa488-MEK5 binding to MEKK2 WT; actives lie on both sides; binding response (% of control), % at 10 µM; 1.1% of 290,000 active; AID 1531; in the data active means binding response below about 67% or above about 130%
UBC13 inh: inhibitors of human UBC13 polyubiquitin chain formation; P61088; TR-FRET; inhibition, % at 20 µM; 0.47% of 330,000 active; AID 485273; in the data active means inhibition above about 45%, passing the limit was not always enough
MEKK2wt confirm: raises or lowers MEK5 binding to wildtype human MEKK2, retest | shares compounds with MEKK3 PB1 HTS | bead flow cytometry, Alexa488-MEK5 binding to MEKK2 WT; actives lie on both sides | binding response (% of control), % at 10 µM | 2.4% of 5,900 active; in the data active means binding response below about 16% or above about 210%; inactive means in between
MEKK2mut-MEK5: signal of MEK5 binding to mutant human MEKK2, retest | shares compounds with MEKK3 PB1 HTS | 2% of 5,900 active | percent response, % at 10 µM | AID 1893 | bead flow cytometry, Alexa488-MEK5 binding to MEKK2 mutant; in the data active means percent response mostly above about 71%, no sharp cut-off; inactive means mostly below about 38%;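 further: higher means compound restores mutant binding toward wildtype level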
MEKK3 confirm: MEKK3-MEK5 PB1 inhibition, single concentration confirmation; shares compounds with MEKK3 PB1 HTS; binding response (% of control), % at 10 µM; 1.8% of 5,900 active; bead flow cytometry, Alexa488-MEK5 binding to MEKK3; active compounds read low;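 active means binding response below 72% of control, or above a set upper limit, though filed actives all read lower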;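 further: lower values mean stronger disruption of MEK5 binding to MEKK3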
Casp3 UBC13 ctr: counter-screen for UBC13 inhibitors: human caspase-3 inhibition | inhibition, % at 20 µM | 4% of 1,400 active | Recombinant caspase-3, Caspase-Glo 3/7 luminescence, 60 min | shares compounds with UBC13 inh;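 active means mean inhibition across replicates above about 26%, limit read from the data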
UBC13 confirm: confirmation of human UBC13 polyubiquitin inhibitors; shares compounds with UBC13 inh; UBC13 polyubiquitination, TR-FRET, biochemical; inhibition, % at 10 µM; 68% of 1,400 active; in the data active means inhibition above about 45%
Numbers stand for hits; – = inactive; · = not tested or not shown. An excerpt weighted towards active compounds, which were near 2.5% of everything screened.

SMILES	MEKK2 mut-MEK5	MEKK3 PB1 HTS	Rce1 inhib	MEKK2wt PB1 HTS	UBC13 inh	MEKK2wt confirm	MEKK2mut-MEK5	MEKK3 confirm	Casp3 UBC13 ctr	UBC13 confirm
O=C(NNC(=O)C1CCN(S(=O)(=O)c2ccc(Cl)cc2)CC1)c1ccccc1O	·	·	·	·	–	·	·	·	·	·
Cc1c(CCOC(=O)CC23CC4CC(CC(C)(C4)C2)C3)sc[n+]1CC(=O)c1ccccc1	–	–	–	153	63	–	–	–	–	52
O=C(CSc1cc(Cl)ccc1Cl)NCC(=O)Nc1ccc(F)c(F)c1F	–	–	–	–	71	·	·	·	–	79
C#CCOCCOCCOCCNc1nc(N2CCN(C(=O)[C@H](CCCCN)n3cc([C@@H](N)C(C)CC)nn3)CC2)nc(N2CCN(C(=O)[C@H](Cc3ccc(O)cc3)n3cc([C@@H](N)CC(C)C)nn3)CC2)n1 (stereo partly specified)	–	–	–	158	57	–	–	–	–	–
Cc1nc2ccccc2c2oc(C(=O)N3CCC(N4CCCCC4)CC3)cc12	26	–	·	138	61	–	–	–	–	–
COc1ccc(OC)c(/C=C/C(=O)OCC(=O)c2c(N)n(C)c(=O)n(C)c2=O)c1	–	–	–	–	46	·	·	·	–	–
COc1ccc(/C=N/NC(=S)Nc2cc(S(=O)(=O)N3CCOCC3)ccc2N2CCOCC2)cc1O	–	–	–	–	–	·	·	·	·	·
Cc1cc(=O)oc(C)c1C(=O)OCC(=O)c1ccc(Cl)c(Cl)c1	–	–	–	–	–	·	·	·	·	·
CCO[C@H]1OC(C(=O)NCc2ccccc2)=C[C@@H](c2ccccc2)[C@@H]1CCCO	–	–	–	–	50	·	·	·	–	–
COc1cccc(C(=O)C2CCCN(C(=O)c3cccc(C#CC(C)(C)O)c3)C2)c1 (stereo unspecified)	–	–	–	–	–	·	·	·	·	·
COC(=O)c1c(NC(=O)c2ccc(OC(C)C)cc2)sc2c1CC(C)(C)NC2(C)C	–	–	–	173	84	–	–	–	–	60
COc1cccc(NC(=O)NC(C)C2CC3CCC2C3)c1 (stereo unspecified)	–	–	·	–	–	·	·	·	·	·
COc1ccc(C2c3ccc4ccccc4c3Oc3ncn(CCCN(C)C)c(=N)c32)cc1 (stereo unspecified)	51	–	–	202	61	–	–	–	–	48
Cc1ccc(S(=O)(=O)N2CCC(C(=O)NCCc3ccc(S(N)(=O)=O)cc3)CC2)cc1	–	–	–	–	–	·	·	·	·	·
CCN1C(=O)[C@H]2[C@@H](c3ccc(-c4ccc(OC)cc4)cc3)N[C@@](C)(C(=O)OC)[C@H]2C1=O	·	·	–	·	–	·	·	·	·	·
O=S(=O)(c1ccccc1)N(Cc1ccccc1)c1ccccn1	–	–	–	–	–	·	·	·	·	·
COc1ccc(C[C@H]2CN3C(=NC[C@@H]3Cc3ccccc3)N2CCNC(=O)CCC2CCCCC2)cc1	–	–	–	179	78	–	–	–	–	69

Assay outcomes deposited in PubChem BioAssay by several laboratories.
